Gal4-VP16 FLuc: VP16 counterscreen qHTS for inhibitors of ROR gamma transcriptional activity; Drosophila S2 Gal4-VP16 UAS-luciferase, luminescence, 20 h; Potency, µM (doses to about 53.6 µM), for inactives: top-dose activity, negative = inhibition, hits mostly inhibitors; 310,000 tested, 3.5% active; AID 2546, 2010;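 also: Gal4-VP16 expression switched on by copper sulfate through the metallothionein promoter; potency is read from the fitted curve at half-maximal effect; nearly all actives have a fitted effect of over 50% in size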
RORgamma inh: qHTS for inhibitors of ROR gamma transcriptional activity. Nuclear receptor ROR-gamma (Mus musculus), P51450. Drosophila S2 Gal4-RORgamma UAS-luciferase reporter, 20 h. Potency, µM (highest dose often 53.6 µM), for the others: at the highest dose activity change, negative = inhibition, usual class: inhibitors. 310,000 tested, 5.4% active; also: potency is read from the fitted curve at half-maximal effect; nearly all actives have a fitted effect of over 60% in size
Target sequence (P51450 whole entry, looked up, the tested form may be a part): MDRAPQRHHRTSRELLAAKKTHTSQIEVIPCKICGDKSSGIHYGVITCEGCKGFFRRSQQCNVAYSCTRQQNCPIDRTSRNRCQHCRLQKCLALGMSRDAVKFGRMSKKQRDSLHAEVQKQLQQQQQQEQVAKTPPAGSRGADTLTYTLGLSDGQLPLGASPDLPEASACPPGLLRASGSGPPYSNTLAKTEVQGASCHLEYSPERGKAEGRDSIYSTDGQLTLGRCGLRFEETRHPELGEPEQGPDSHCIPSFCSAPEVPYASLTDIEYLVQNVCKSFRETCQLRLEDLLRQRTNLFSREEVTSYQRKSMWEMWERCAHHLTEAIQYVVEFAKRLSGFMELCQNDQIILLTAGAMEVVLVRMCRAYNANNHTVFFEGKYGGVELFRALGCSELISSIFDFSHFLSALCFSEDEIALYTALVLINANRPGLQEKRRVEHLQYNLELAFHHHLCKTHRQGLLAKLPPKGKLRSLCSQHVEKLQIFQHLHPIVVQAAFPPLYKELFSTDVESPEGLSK
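A Gal4/UAS one-hybrid system in insect cells: metallothionein-promoter Gal4–ROR gamma fusion plus Photinus luciferase reporter. Copper sulfate 700 uM final, 20 hr ambient incubation, luminescent detection after 10 min with reagent.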
IL-1B inflam inh: qHTS for Inhibitors of Inflammasome Signaling: IL-1-beta AlphaLISA Primary Screen | THP-1 LPS/ATP IL-1B secretion, AlphaLISA, 16 h; active compounds read low | activity change, % at 57.5 µM | 360,000 tested, 4.7% active; in the data active = activity change below about -50%; inconclusive = mostly about -30% to -49%
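Secreted IL-1B measured by AlphaLISA bead assay after 16 h compound exposure of THP-1 cells; compounds (final up to 57.5 uM) added 1 h before LPS (250 ng/mL) and ATP (1.25 mM) stimulation; lower signal means less secretion.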
TDP1 cell CPT: qHTS for Inhibitors of human tyrosyl-DNA phosphodiesterase 1 (TDP1): qHTS in cells in presence of CPT. 420,000 tested, 12% active. AID 686979, 2013. chicken DT40 Tdp1-/-;hTDP1 cells + 20 nM CPT, ATP luminescence, 48 h. Potency, µM (doses to about 46.2 µM), for the others: top-dose activity change, negative = growth inhibition, actives largely listed as inhibitors; also: potency is read from the fitted curve at half-maximal effect; nearly all actives have a fitted effect of over 55% in size
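Chicken DT40 Tdp1-/- cells stably complemented with human TDP1 were seeded at 400 cells/well in medium containing 20 nM camptothecin, exposed to pin-transferred compounds, and grown at 37 °C for at least 48 hr. Viability was read as ATP luminescence.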
TDP1 cell noCPT: qHTS for Inhibitors of human tyrosyl-DNA phosphodiesterase 1 (TDP1): qHTS in cells in absence of CPT | AID 686978, 2013 | Potency, µM (titrated, usually from 46.2 µM), for the others: top-dose activity change, negative = growth inhibition, most hits filed as inhibitors | DT40 Tdp1-/- hTDP1 cells, no CPT, ATP luminescence, 48 h | 420,000 tested, 15% active; also: potency is read from the fitted curve at half-maximal effect; nearly all actives have a fitted effect of over 55% in size
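Chicken DT40 Tdp1-/- cells complemented with human TDP1, screened without camptothecin (DMSO vehicle only), 400 cells/well. Compounds pin-transferred, cells incubated at 37 °C for at least 48 hr. Growth read as ATP-dependent luminescence (CellTiter-Glo, 30 min at RT).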
LDHA block: qHTS assay for inhibitors of human lactate dehydrogenase. L-lactate dehydrogenase A chain (Homo sapiens), P00338. purified LDHA, NADH/diaphorase-resazurin fluorescence; active compounds read low. activity change, % (values are at about 110 or 230 µM). 480,000 tested, 0.15% active; in the data active = activity change below about -30%; inconclusive = mostly about -25% to -30%;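 also: plate controls were DMSO wells for no effect and wells without enzyme for full effect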
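Enzyme activity of human lactate dehydrogenase 5 (2 nM; 0.06 mM NADH, 0.2 mM pyruvate, 5 min, RT) is measured via a resazurin/diaphorase fluorescence readout of residual NADH.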
* = called active by the depositor; [ ] = remark or other dose. In the library only some 18% were active in any assay of this set; here they are far more common. Unless noted, calls follow the shape of the dose curve; as a rule, active = well fitted curve in the direction sought with a large enough effect; inconclusive = small, poorly fitted or top-dose-only effect, or another doubt; inactive = no such curve, though single readings can be large; an effect the other way counts as inactive or inconclusive. Unless noted, % is scaled to controls: 0 for no effect and ±100 for the full control effect.

For CC(C)C[C@@H](CN1CCC[C@@H]1CN1C(=O)C(=O)NC[C@@H]1Cc1ccccc1)N1C[C@H](Cc2ccc(O)cc2)N(CC2CCCCC2)C(=O)C1=O the results were IL-1B inflam inh -75*, TDP1 cell CPT inconclusive, TDP1 cell noCPT inconclusive and LDHA block -4.
`COC(=O)c1ccccc1-c1ccc(/C=C(/C#N)c2nc3ccc(C)cc3[nH]2)o1` gave LDHA block 2.
Clc1ccc(-n2cnc3c(Cl)ncnc32)cc1Cl was read as IL-1B inflam inh inconclusive, TDP1 cell CPT 4.6µM*, TDP1 cell noCPT 6.5µM* and LDHA block -5.
Screening CCNC(=S)N1CCN(c2ccccc2OCC)CC1 returned Gal4-VP16 FLuc -7%, RORgamma inh -7%, IL-1B inflam inh -4, TDP1 cell CPT 7%, TDP1 cell noCPT -11% and LDHA block -4.
Screening Cc1cc(C)cc(N2Cc3ccccc3C2)c1 returned Gal4-VP16 FLuc 9%, RORgamma inh 43%, IL-1B inflam inh 20, TDP1 cell CPT 6%, TDP1 cell noCPT -5% and LDHA block -2.
For CC1=C([N+](=O)[O-])C(c2ccc(Cl)cc2)NC(=O)N1C (stereo not drawn) the results were Gal4-VP16 FLuc -1%, RORgamma inh -15%, IL-1B inflam inh 34, TDP1 cell CPT 6.5µM*, TDP1 cell noCPT 5.8µM* and LDHA block -9.
COc1ccc(-c2cc(=O)oc3cc(OCC(=O)Nc4ccc(CCO)cc4)ccc23)cc1 was read as Gal4-VP16 FLuc -4%, RORgamma inh 8%, IL-1B inflam inh 64, TDP1 cell CPT 3.7µM*, TDP1 cell noCPT 0.52µM* and LDHA block -2.
CC(=O)c1ccc(OCC(O)CN2CCN(c3ccc(F)cc3)CC2)cc1 (stereo not drawn) was read as Gal4-VP16 FLuc 3%, RORgamma inh 2%, IL-1B inflam inh -1, TDP1 cell CPT inconclusive, TDP1 cell noCPT 23µM* and LDHA block -3.
Screening O=c1c(Br)ccc(Br)cc1Br returned IL-1B inflam inh -100*, TDP1 cell CPT 0.029µM*, TDP1 cell noCPT 0.065µM* and LDHA block 15.
Screening COc1ccc(C(=O)NCC(c2ccco2)S(=O)(=O)c2cccs2)cc1OC (stereo not drawn) returned TDP1 cell CPT inconclusive, TDP1 cell noCPT inconclusive and LDHA block 0.
Screening O=C1Nc2ccc(Br)cc2C12NNc1ccccc1O2 (stereo not drawn) returned Gal4-VP16 FLuc inconclusive, RORgamma inh 11µM*, IL-1B inflam inh -5, TDP1 cell CPT inconclusive, TDP1 cell noCPT 18µM* and LDHA block 1.
O=c1c2ccccc2cnn1Cc1nnc(-c2cccs2)o1 was read as Gal4-VP16 FLuc 15%, RORgamma inh 16%, IL-1B inflam inh 26, TDP1 cell CPT -17%, TDP1 cell noCPT inconclusive and LDHA block 1.
`COc1ccc(OC)c(NC(=O)c2c(NCc3cccs3)sc3c2CCCCC3)c1` gave TDP1 cell CPT 23µM*, TDP1 cell noCPT inconclusive and LDHA block 10.
O=[N+]([O-])c1nn(-c2ccccc2)n(O)c1=NC1CCN(Cc2ccccc2)CC1 was read as Gal4-VP16 FLuc 19%[10 µM], RORgamma inh -4%, IL-1B inflam inh inconclusive, TDP1 cell CPT 3.3µM*, TDP1 cell noCPT 9.2µM* and LDHA block 3.
Screening Cc1cc(CSCC(=O)Nc2ccc(C(F)(F)F)cc2)no1 returned LDHA block -1.
COc1ccc(N2C(=O)/C(=C/c3cccs3)NC2=S)cc1 was read as Gal4-VP16 FLuc inconclusive, RORgamma inh 10µM*, IL-1B inflam inh -6, TDP1 cell CPT 1.5µM*, TDP1 cell noCPT 5.8µM* and LDHA block -2.
CC(=O)c1nnn(-c2nc(N3CCCC3)nc(N3CCCC3)n2)c1C was read as LDHA block 10.
`CC(=O)Nc1ccc2nc(NC(=O)c3cccs3)sc2c1` gave Gal4-VP16 FLuc -26%, RORgamma inh -40%, IL-1B inflam inh -12, TDP1 cell CPT -17%, TDP1 cell noCPT -26% and LDHA block -11.
For Cc1ccc(NC(=O)Cn2nc(-c3ccco3)ccc2=O)cc1 the results were LDHA block 7.
Screening O=C(Nc1ccc(S(=O)(=O)NCC2CCCO2)cc1)c1ccc(Cl)cc1[N+](=O)[O-] (stereo not drawn) returned Gal4-VP16 FLuc inconclusive, RORgamma inh 44%, IL-1B inflam inh -25, TDP1 cell CPT 8.2µM*, TDP1 cell noCPT inconclusive and LDHA block -4.
Screening C[C@@H]1CN([C@@H](C)CO)C(=O)CCCn2nncc2CO[C@H]1CN(C)C returned IL-1B inflam inh 25, TDP1 cell CPT 5%, TDP1 cell noCPT -7% and LDHA block -5.
For CCCCn1nc(C(=O)N2CCSCC2)c2ccccc2c1=O the results were LDHA block 2.
COc1ccc(OC)c(NC(=O)c2c(NC(=O)CCC(=O)O)sc3c2CCCCC3)c1 was read as Gal4-VP16 FLuc 19%, RORgamma inh 43%, IL-1B inflam inh -12, TDP1 cell CPT inconclusive, TDP1 cell noCPT inconclusive and LDHA block -3.
O=C(O)COc1c(Cl)cc(/C=C2/NC(=O)NC2=O)cc1Cl was read as LDHA block 11.
Screening COc1cc(C(CC(=O)N2CCCC2)c2c(OC)cc(OC)c3c(-c4ccccc4)cc(=O)oc23)cc(OC)c1OC (stereo not drawn) returned Gal4-VP16 FLuc -30%, RORgamma inh inconclusive, IL-1B inflam inh inconclusive, TDP1 cell CPT inconclusive, TDP1 cell noCPT inconclusive and LDHA block 0.
For Nc1nc(CN2CCN(C(c3ccccc3)c3ccccc3)CC2)nc(Nc2ccccc2)n1 the results were Gal4-VP16 FLuc inconclusive, RORgamma inh 3.2µM*, IL-1B inflam inh -22, TDP1 cell CPT inconclusive, TDP1 cell noCPT 23µM* and LDHA block 1.
For CCOC(=O)N1CCc2c(sc(NC(=O)C3COc4ccccc4O3)c2C(N)=O)C1 (stereo not drawn) the results were Gal4-VP16 FLuc 2%, RORgamma inh 3%, IL-1B inflam inh -5, TDP1 cell CPT inconclusive, TDP1 cell noCPT inconclusive and LDHA block -1.
O=C(COc1ccc(-c2ccccc2)cc1)Nc1cccnc1 was read as IL-1B inflam inh -28, TDP1 cell CPT 18µM*, TDP1 cell noCPT 21µM* and LDHA block 0.
`Clc1cccc(Cl)c1CON/C=N/c1ncnc2sccc12` gave Gal4-VP16 FLuc inconclusive, RORgamma inh inconclusive, IL-1B inflam inh 17, TDP1 cell CPT 23µM*, TDP1 cell noCPT 16µM* and LDHA block -11.
For NC(=S)NN=C1c2cc(OCCN3CCOCC3)ccc2-c2ccc(OCCN3CCOCC3)cc21 the results were Gal4-VP16 FLuc 3.2µM*, RORgamma inh 1.3µM*, IL-1B inflam inh -96*, TDP1 cell CPT 16µM*, TDP1 cell noCPT 16µM* and LDHA block 1.
